Compound activity deposited in PubChem BioAssay by National Center for Advancing Translational Sciences (NCATS).
DT40 TDP1 no CPT = qHTS for Inhibitors of human tyrosyl-DNA phosphodiesterase 1 (TDP1): qHTS in cells in absence of CPT. DT40 Tdp1-/- hTDP1 cells, no CPT, ATP luminescence, 48 h. Potency, µM (highest dose often 46.2 µM), inactives show at the highest dose activity change, negative = growth inhibition, actives largely listed as inhibitors. hit rate 15% among 420,000; note: potency is the fitted concentration of half-maximal effect; % is set by controls: 0 for no effect and ±100 for the full control effect; nearly all actives have a fitted effect of over 55% in size
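Luminescent ATP content (CellTiter-Glo) served as the growth readout. Knockout chicken DT40 cells expressing human TDP1 were exposed to compounds without camptothecin for a minimum 48 hr at 37 °C.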
HepG2 tox = kills HepG2 cells in TGF-b inhibitor counter-screen | HepG2 CAGA-GFP viability, ATP luminescence, 18 h | hit rate 0.76% among 410,000 | Potency, µM (series often up to 46.1 µM), without a hit: at the highest dose activity change, negative = cytotoxicity, hits mostly cytotoxic; note: potency is the fitted concentration of half-maximal effect
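HepG2 CAGA-GFP cells (1000/well, DMEM with 1% FBS) received compound, then TGF-beta at 500 pg/mL final, and were incubated 18 hours at 37 degrees C. Viability was read by CellTiter-Glo luminescence. Media-only wells were set as complete cell-killing and DMSO as no toxicity.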
TGFb inhibitor = inhibitors of TGF-b signaling; HepG2 CAGA-GFP TGF-b/SMAD3 reporter, GFP fluorescence, 18 h; TGF-beta stimulated, 500 pg/mL final; Potency, µM (series often up to 46.1 µM), without a hit: top-dose activity, negative = inhibition, hits mostly inhibitors; hit rate 1.2% among 410,000; AID 588855; note: potency is the fitted concentration of half-maximal effect; % is set by controls: 0 for no effect and ±100 for the full control effect; nearly all actives have a fitted effect of over 65% in size
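GFP signal (ex488/em500-530) from TGF-beta-stimulated HEPG2 CAGA-GFP cells, 500 pg/mL final, 18 h at 37 degrees C in DMEM plus 1% FBS, normalized to unstimulated and DMSO-stimulated controls.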
DT40 TDP1 CPT = DT40-hTDP1 cell growth loss with CPT. chicken DT40 Tdp1-/-;hTDP1 cells + 20 nM CPT, ATP luminescence, 48 h. hit rate 12% among 420,000. Potency, µM (top dose mostly 46.2 µM), without a hit: at the highest dose activity change, negative = growth inhibition, hits mostly inhibitors. AID 686979; note: potency is the fitted concentration of half-maximal effect; % is set by controls: 0 for no effect and ±100 for the full control effect; nearly all actives have a fitted effect of over 55% in size
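Chicken DT40 Tdp1-/- cells complemented with human TDP1, 400 cells/well, exposed to compounds plus 20 nM camptothecin for at least 48 h at 37 C; viability read as ATP content by CellTiter-Glo luminescence.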
ASM inhibitor = blocks human secretory acid sphingomyelinase | P17405 | placental ASM, HMU-PC fluorogenic substrate, 60 min | Potency, µM (doses to about 57.5 µM), for inactives: at the highest dose activity change, negative = inhibition, usual class: inhibitors | hit rate 0.006% among 340,000; note: potency is the fitted concentration of half-maximal effect
Target sequence (P17405 47-631 limits assumed): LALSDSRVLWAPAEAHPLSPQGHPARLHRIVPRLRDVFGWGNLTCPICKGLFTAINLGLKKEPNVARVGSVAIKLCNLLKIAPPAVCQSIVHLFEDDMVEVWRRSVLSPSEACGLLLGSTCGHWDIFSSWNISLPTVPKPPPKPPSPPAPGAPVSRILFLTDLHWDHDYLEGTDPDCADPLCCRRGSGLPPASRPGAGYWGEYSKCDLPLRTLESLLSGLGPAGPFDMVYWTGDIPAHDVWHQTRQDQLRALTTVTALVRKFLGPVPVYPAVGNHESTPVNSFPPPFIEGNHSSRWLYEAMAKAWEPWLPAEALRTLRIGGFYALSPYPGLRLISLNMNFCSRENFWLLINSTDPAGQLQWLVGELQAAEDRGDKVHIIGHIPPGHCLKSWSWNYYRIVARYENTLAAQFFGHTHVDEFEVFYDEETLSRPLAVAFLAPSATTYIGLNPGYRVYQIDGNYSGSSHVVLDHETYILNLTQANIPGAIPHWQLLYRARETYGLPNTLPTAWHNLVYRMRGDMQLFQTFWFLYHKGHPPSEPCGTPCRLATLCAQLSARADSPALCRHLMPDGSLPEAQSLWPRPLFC
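HMU-PC0 cleavage (9 uM final) by human placental ASM, 60 min at 37 °C following 10 min compound exposure at RT; stopped at pH 10, fluorescence Ex 386/Em 447 nm.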
IL1B secr inh = inhibitors of inflammasome signaling (IL-1 beta secretion) | THP-1 LPS/ATP IL-1B secretion, AlphaLISA, 16 h; stronger effect = lower value | activity change, % at 57.5 µM | hit rate 4.7% among 360,000; in the data active = activity change below about -50%; inconclusive = mostly about -30% to -49%; note: % is set by controls: 0 for no effect and ±100 for the full control effect
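Secreted IL-1B measured by AlphaLISA bead assay after 16 h compound exposure of THP-1 cells; compounds (final up to 57.5 uM) added 1 h before LPS (250 ng/mL) and ATP (1.25 mM) stimulation; lower signal means less secretion.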
Starred values were filed as active, the others as inactive; i = inactive; u = inconclusive; x = no result given. A selection: hits, their analogues and other compounds. The true share with any hit is near 19%. Unless noted, calls come from the whole dose curve; as a rule, active = well fitted curve in the direction sought with a large enough effect; inconclusive = small, poorly fitted or top-dose-only effect, or another doubt; inactive = no such curve, though single readings can be large; an effect the other way counts as inactive or inconclusive.

SMILES	DT40 TDP1 no CPT	HepG2 tox	TGFb inhibitor	DT40 TDP1 CPT	ASM inhibitor	IL1B secr inh
CCCC(C(=O)NCc1cccc(Cl)c1)N1Cc2ccccc2C1=O (stereo unspecified)	11.6µM*	-14.0%	-10.1%	u	x	x
COc1cccc(NS(=O)(=O)c2ccc3[nH]cc(C(=O)NC4CCCCC4)c(=O)c3c2)c1	18.4µM*	-48.2%	u	18.4µM*	x	x
COc1ccc(OC)c(CNS(=O)(=O)c2cc(-c3onc(C)c3C)ccc2C)c1	u	-21.0%	-7.0%	u	x	x
CC1(C)C(=O)Nc2ccccc2N1C(=O)COC(=O)c1cccc(O)c1	u	0.0%	-2.2%	u	2.0%	-21.6
Cc1cc(C)cc(OCC(=O)OCC(=O)Nc2cc(S(=O)(=O)N3CCOCC3)ccc2Cl)c1	-7.3%	-5.3%	-8.0%	-9.0%	-1.3%	4.8
CCCCc1ccc(NC(=O)Nc2cnccn2)cc1	23.1µM*	0.1%	-16.2%	14.6µM*	-5.1%	15.0
Cc1ccc2nc(C)cc(N/N=C/c3ccccc3O)c2c1	-12.0%	-26.9%	-12.8%	-10.3%	-1.4%	-17.8
O=C(CSc1nc(-c2ccco2)cc(C(F)(F)F)n1)NC1CCCC1	u	3.9%	-0.1%	20.6µM*	-10.3%	-6.2
C#CCOCCOCCOCCNc1nc(N2CCN(C(=O)CCCCCCCCCCNC(=O)Cn3cc(C[C@@H](C)O)nn3)CC2)nc(N2CCN(C(=O)CCCCCCCCCCNC(=O)[C@@H]([C@H](C)CC)n3cc(CCCCCN)nn3)CC2)n1	5.8µM*	-113.1%	10µM*	13µM*	-11.0%	-105.1*
O=C(CCCN1C(=O)/C(=C/c2cccs2)SC1=S)NNC(=O)c1ccccc1O	16.4µM*	-10.2%	-0.8%	20.6µM*	-0.5%	0.0
CC1=CC(=O)N(c2cccc3c(N4C(=O)C=C(C)C4=O)cccc23)C1=O	2.91µM*	-21.0%	-20.5%	1.84µM*	1.6%	-80.7*
CCOC(=O)c1c(NC(=O)C(C)N2CCN(C(=O)c3ccco3)CC2)sc2c1CCCC2 (stereo unspecified)	16.4µM*	-79.2%	u	14.6µM*	-9.0%	-56.8*
CC1CC(C)CN(c2ncnc3c2cnn3Cc2ccc(Cl)cc2)C1 (stereo unspecified)	u	-6.8%	u	u	-3.4%	0.0
CC(=O)CSc1nc(N)c(C#N)c(-c2cccs2)c1C#N	13µM*	0.6%	-7.9%	20.6µM*	-10.3%	9.3
CCCN1CNc2c(c(=O)[nH]c(=S)n2CCc2c(OC)cccc2OC)C1	-28.4%	x	x	-25.5%	x	x
O=C(Nc1ccccc1C(=O)N1CCCCCC1)c1cccc([N+](=O)[O-])c1	-16.6%	40.9%	-1.5%	-11.5%	0.3%	i
Cc1csc(SCC(=O)c2c(N)n(CC(C)C)c(=O)n(C)c2=O)n1	20.6µM*	-2.9%	-21.4%	16.4µM*	-0.6%	3.6
O=C(c1cccc2ccccc12)N1CCCCC1	-17.9%	6.3%	-3.5%	0.0%	4.2%	5.7
COc1ccc(N(Cc2ccccc2)C(=O)CSc2nnc(Cn3nnc4ccccc43)o2)cc1	23.1µM*	-10.2%	-11.4%	25.9µM*	-6.1%	-2.0
COc1ccc(Cn2c(C(=O)O)c(CNC3CCCC3)c3ccc(C)cc32)cc1	-21.0%	-3.1%	-14.1%	12.5%	x	x
CCN1CCN(CCCNC(=O)c2cnn(-c3ccccc3Cl)c2C2CCN(C(=O)OC(C)(C)C)CC2)CC1	-29.4%	-16.3%	0.0%	u	x	x
O=C(CN1CCN(S(=O)(=O)c2ccc(Br)cc2)CC1)c1ccc(O)c(O)c1	7.31µM*	-3.9%	0.6%	18.4µM*	-0.3%	3.4
Cc1nc(N)ncc1CCC1OCCO1	-12.5%	10.3%	2.4%	1.8%	x	3.6
CCCc1ccc(C(=O)NNc2cc(Cl)ccc2Cl)cc1	23.1µM*	-24.9%	-1.9%	u	-4.1%	u
O=C(c1cc(S(=O)(=O)N2CCOCC2)c(Cl)cc1Cl)N1CCN(S(=O)(=O)c2cccc(F)c2)CC1	u	-1.6%	16.7%	-9.0%	-3.0%	-6.9
SMILES	DT40 TDP1 no CPT	HepG2 tox	TGFb inhibitor	DT40 TDP1 CPT	ASM inhibitor	IL1B secr inh
O=c1c2oc3ccccc3c2n(Cc2ccccc2Cl)c(=O)n1Cc1ccco1	21.8%	-2.1%	-44.2%	16.1%	x	x
O=C(Nc1nnc([C@@H]2C[C@H](O)[C@@H](CO)O2)s1)Nc1cccc2c1CCCC2	-12.9%	-5.7%	13.6%	-5.8%	x	14.8
CC(=O)CSc1nnc2c3ccccc3nc(C(C)(C)C)n12	-15.7%	-21.8%	-9.1%	-11.3%	-1.1%	8.0
CCOc1ccc(NC(=O)N2CCc3ccccc3C2)cc1	-14.5%	0.8%	4.2%	-18.2%	0.9%	-7.3
FC(F)(F)c1nc2ccccc2nc1N/N=C\c1ccccc1	18.4µM*	-14.3%	u	20.6µM*	-4.9%	10.9
CCN(CC)c1ccc(/C=N/Nc2nc(C)cc(C)n2)cc1	18.4µM*	-34.3%	u	23.1µM*	8.6%	23.1
CCN1C[C@@H]2[C@@H]3C(=O)N(Cc4ccccc4)C(=O)[C@@H]3[C@](CC)(C1=O)N2C(=O)c1ccc(Cl)c(Cl)c1	25.9µM*	-8.3%	-29.0%	16.4µM*	-6.4%	-14.2
CC(C)COc1ccc(C(=O)N2CCN(CCc3ccccn3)CC2)cc1	-22.8%	9.0%	-38.4%	-22.6%	x	x
CCOC(=O)c1c(NC(=O)CS(=O)(=O)c2ccc(C)cc2)sc2c1CCCCC2	u	-30.7%	u	u	x	x
COc1ccccc1NC(=O)CSc1nc2ccccc2nc1N1CC(C)OC(C)C1 (stereo unspecified)	u	-22.5%	-32.5%	20.6µM*	13.9%	24.7
Cc1ccccc1CS(=O)(=O)c1ncc(Cl)c(C(=O)Nc2nnc(C(C)C)s2)n1	10.3µM*	-88.3%	u	8.2µM*	x	x
COc1ccc(CNC(=O)C2CCN(C(=O)c3csc(Nc4ccc(C)cc4)n3)CC2)cc1	u	-32.3%	2.3%	u	-2.9%	-52.8*
CCC(C)(C)c1ccc(OCCCC[n+]2cccc(C)c2C)c(C(C)(C)CC)c1	0.411µM*	-131.5%	10µM*	0.517µM*	u	-93.1*
O=C(COc1cccc2ccccc12)N/N=C/c1ccc(Sc2nc3ccccc3s2)o1	20.6µM*	-1.6%	-5.8%	u	-7.6%	-5.4
COc1ccc(-c2nnc(NC(=O)c3ccc(F)cc3)o2)cc1	u	-19.1%	u	2.91µM*	-0.6%	45.3
O=C(COC(=O)/C=C/c1cccc(F)c1)NNC(=O)c1ccccc1	7.8%	15.6%	9.3%	5.1%	-2.6%	-14.6
